Most compounds without a hit are left out; they make up all but 1.1% or so of the library.
NPSR antagonist = neuropeptide S receptor (human) antagonism, cAMP. Q6W5P4. CHO-NPSR cells, cAMP TR-FRET, antagonist mode. Potency, µM (titrated, usually from 38.3 µM), inactives show at the top dose activity change, negative = inhibition, most hits filed as inhibitors. hit rate 1% among 220,000. AID 1461; further: on the % scale 0 is the no-effect control and ±100 the full control effect; nearly all actives have a fitted effect of over 50% in size
Target sequence (Q6W5P4 whole entry, looked up): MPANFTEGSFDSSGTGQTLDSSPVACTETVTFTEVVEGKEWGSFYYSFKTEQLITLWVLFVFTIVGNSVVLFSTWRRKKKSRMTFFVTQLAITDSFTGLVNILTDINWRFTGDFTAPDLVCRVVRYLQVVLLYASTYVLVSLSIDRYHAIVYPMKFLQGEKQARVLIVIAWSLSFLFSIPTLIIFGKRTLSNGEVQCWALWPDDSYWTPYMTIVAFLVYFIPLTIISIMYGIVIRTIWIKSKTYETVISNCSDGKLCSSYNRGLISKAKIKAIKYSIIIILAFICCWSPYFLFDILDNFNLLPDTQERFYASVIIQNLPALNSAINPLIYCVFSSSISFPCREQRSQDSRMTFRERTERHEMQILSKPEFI
HttQ103 aggreg = reduces HttQ103-GFP aggregates in PC12 cells; PC12 HttQ103-GFP aggregates, Acumen cytometry, 40 h; AID 1688; hit rate 1.1% among 220,000; Potency, µM (series often up to 46.1 µM), inactives show at the top dose activity change, negative = inhibition, actives largely listed as inhibitors; further: on the % scale 0 is the no-effect control and ±100 the full control effect; nearly all actives have a fitted effect of over 60% in size
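Ecdysone-promoter PC12 model expressing HTT exon 1 Q103 fused to GFP, induced by tebufenozide at 100 nM final. Compounds titrated; aggregates sized 1–25 µm scored on a 488 nm laser cytometer.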
mIDH1 inhibitor = inhibitors of human mutant IDH1 R132H; O75874; Potency, µM (series often up to 76.6 µM), without a hit: top-dose activity change, negative = inhibition, hits mostly inhibitors; hit rate 0.093% among 390,000; IDH1-R132H enzyme, NADPH consumption, diaphorase/resazurin fluorescence; further: on the % scale 0 is the no-effect control and ±100 the full control effect; nearly all actives have a fitted effect of over 65% in size
Target sequence (O75874 whole entry R132H, stated change not applied): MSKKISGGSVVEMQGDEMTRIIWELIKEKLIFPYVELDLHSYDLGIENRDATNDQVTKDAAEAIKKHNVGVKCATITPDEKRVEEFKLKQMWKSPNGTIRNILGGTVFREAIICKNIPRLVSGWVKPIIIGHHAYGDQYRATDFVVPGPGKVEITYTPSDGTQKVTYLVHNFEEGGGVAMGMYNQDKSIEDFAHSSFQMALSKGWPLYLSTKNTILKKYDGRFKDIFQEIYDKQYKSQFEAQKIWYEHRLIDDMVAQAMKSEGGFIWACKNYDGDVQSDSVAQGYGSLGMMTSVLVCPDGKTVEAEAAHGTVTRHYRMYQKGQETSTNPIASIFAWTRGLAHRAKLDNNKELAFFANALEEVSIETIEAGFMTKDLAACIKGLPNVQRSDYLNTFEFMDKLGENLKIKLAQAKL
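IDH1-R132H (0.5 ug/mL) preincubated 30 min with compound, then NADPH (0.016 mM) and alpha-KG (2 mM) added; 80 min at RT, pH 7.5. Remaining NADPH coupled via diaphorase/resazurin to fluorescence (540/590 nm); concentration-response curves normalized to no-enzyme control.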
A-T KAP1 phos = potential ataxia-telangiectasia treatment; hit rate 0.19% among 320,000; Potency, µM (top dose mostly 57.5 µM), inactives show top-dose activation, actives largely listed as activators; AID 485349; F2112 A-T fibroblasts, KAP-1 phosphorylation AlphaLISA; neocarzinostatin DNA damage 30 min before lysis; further: % of control where 0% means no effect; nearly all actives have a fitted effect of over 45% in size
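hTERT-immortalized A-T patient fibroblasts (F2112), 500 cells/well in OPTI-MEM, 1% FBS, got compounds for 60 min, then NCS for 30 min at 37C. Lysates were then assayed for phospho-KAP-1 by AlphaLISA (anti-pKAP1 donor, anti-KAP1 acceptor beads), 6 hr at 25C.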
HTT cytoprotect = protects HTT-Q103 PC12 cells, measured by ATP; PC12 HTT-Q103 induced, cytoprotection, ATP luminescence, 40 h; Potency, µM (titrated, usually from 56.4 µM), without a hit: cytoprotection (ATP increase), most hits filed as activators; hit rate 0.14% among 230,000; AID 1471; further: % of control where 0% means no effect; nearly all actives have a fitted effect of over 45% in size
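PC12 cells with ecdysone-inducible HTT exon 1 Q103-GFP, induced with 100 nM tebufenozide and co-treated with library compounds in a dose series (1536-well, 1500 cells/well). Cytoprotection read as ATP content by ATPlite luminescence.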
* = called active by the depositor; ? = inconclusive; nt = not tested or not shown; [ ] = dose if it differs, or a comment. The call rests on the fitted dose curve; in most records, active means well fitted curve in the direction sought with a large enough effect; inconclusive means small, poorly fitted or top-dose-only effect, or another doubt; inactive means no such curve, though single readings can be large; an effect the other way counts as inactive or inconclusive. Potency means the concentration at half of the fitted maximal effect.

SMILES	NPSR antagonist	HttQ103 aggreg	mIDH1 inhibitor	A-T KAP1 phos	HTT cytoprotect
Cc1csc2nc(COC(=O)c3ccc(NC(=O)c4ccccc4Br)cc3)cc(=O)n12	nt	nt	4.3%	nt	nt
Oc1ccc(NCc2ccc(OCc3ccccc3)cc2)cc1	nt	nt	5.8%	39.8µM*	nt
CC(C)c1ccc2c(c1)CC[C@@H]1[C@@](C)(CN)CCC[C@@]21C	nt	nt	nt	nt	-80.6%
Cc1cccc(Nc2nc(-c3c(C)nc4ccccn34)cs2)c1	?	11.2µM*	-2.1%	7.9%	-46.9%
Cc1ccc(C(C)C)c(OCCN2CCc3ccccc3C2)c1	nt	nt	2.9%	35.5µM*	nt
O/C(=C\c1nc2ccccc2[nH]1)c1cccs1	nt	nt	-15.1%	0.3%	nt
COc1cccc(-c2noc(N)c2C#N)c1	1.0%[46.1 µM]	11.2µM*	0.9%	1.6%	-10.6%
Cn1c(=O)c2c(SCC(N)=O)nc(CC(C)(C)C)nc2n(C)c1=O	-11.1%[46.1 µM]	1.3%	9.5%	-8.1%	20.6%[10 µM]
COCCCN1C(=O)c2[nH]nc(-c3cc(C)cc(C)c3O)c2C1c1ccc(O)c(OC)c1 (configuration not stated)	-21.5%[46.1 µM]	22.0%	3.2%	3.4%	-13.2%[0.074 µM]
Cc1cccc2cc(CN(Cc3ccco3)C(c3nnnn3CCc3ccccc3)C(C)C)c(=O)[nH]c12 (configuration not stated)	12.6µM*	1.2%[9.22 µM]	1.5%	-4.0%	-16.8%[10 µM]
O=C(NCCCc1nc2ccccc2[nH]1)c1ccc(F)cc1	6.4%	?	-4.4%	5.7%	0.355µM*
COc1ccc(C2CC(c3ccccc3)=NN2c2ccc(N)cc2)cc1 (configuration not stated)	-40.6%	-21.0%	-7.2%	1.8%	nt
COc1ccc(-c2cc(-c3ccc(O)cc3)nc(N)c2C#N)cc1	nt	nt	-6.7%	10.4%	nt
COc1ccc(CN2CCC(N(CCc3ccccc3)Cc3ccccc3)CC2)c(OC)c1	7.94µM*	-10.0%	6.0%	0.0%	-31.1%
CCN(CC)S(=O)(=O)c1ccc2c(c1)N(CC(=O)Nc1cccc(C)c1C)C(=O)C1CCCN21 (configuration not stated)	nt	nt	13.8%	nt	nt
Cc1ccc(C2CC(c3cccs3)=NN2C(=O)c2ccc(Br)o2)cc1 (configuration not stated)	10µM*	?	0.2%	nt	-82.8%[10 µM]
O=C(O)CCCCn1cnc2c(=S)nc[nH]c21	nt	nt	nt	nt	-3.6%[10 µM]
O=C(COC(=O)c1ccc2c(=O)n3c(nc2c1)CCC3)NC1CCS(=O)(=O)C1 (configuration not stated)	18.6%	0.0063µM*	-0.6%	3.4%	-24.4%
Cc1ccc(NC(=O)C2=CC=CN3CCS(=O)(=O)N=C23)cc1	nt	nt	-0.2%	-2.5%	nt
CCN(c1cccc(C)c1)S(=O)(=O)c1ccc2c3c(cccc13)C(=O)N2	-18.7%[46.1 µM]	?	-1.3%	nt	-14.8%[1.9 µM]
O=C(CN1CCN(c2ccccn2)CC1)Nc1cccc(F)c1	nt	nt	-1.3%	-1.5%	nt
Cc1ccc(NC(=O)NC(=O)N(C(C)C)S(C)(=O)=O)nc1	20.4%	6.7%	-0.3%	0.708µM*	8.7%[10 µM]
Cn1cc(C(=O)c2ccc(Cl)cc2Cl)cc1C(=O)N/N=C(\N)COc1ccc(F)cc1	-18.1%[46.1 µM]	17.8µM*	-3.4%	-1.9%	-60.9%
COc1ccc(C2c3c(n(C)c4ccccc34)C(=O)N2CC(=O)Nc2cc(Cl)ccc2C)cc1 (configuration not stated)	nt	nt	24.0%	nt	nt
O=C(NNC(=S)NCc1ccccc1)c1ccccc1OC(F)F	12.2%	-2.8%	1.4%	6.3%	nt
SMILES	NPSR antagonist	HttQ103 aggreg	mIDH1 inhibitor	A-T KAP1 phos	HTT cytoprotect
CCCCCCCCCCCCCCCC(=O)OCC(O)C1OC(=O)C(O)=C1O (configuration not stated)	nt	nt	nt	nt	-61.1%
COc1cc2c(=O)c(S(=O)(=O)c3ccc(F)cc3)cn(Cc3ccccc3C)c2cc1OC	nt	nt	-8.7%	nt	nt
CC(C)(C)c1ccc(C(O)CCCN2CCC(C(O)(c3ccccc3)c3ccccc3)CC2)cc1 (configuration not stated)	?	22.4µM*	-7.2%	-3.0%	-99.2%
CC(C)(C)c1ccc(C(=O)c2c[nH]c(C(=O)NCc3cccnc3)c2)cc1	-19.0%[46.1 µM]	-15.1%	4.3%	-2.9%	6.7%[10 µM]
COC(=O)c1ccc2c(c1)C(C)(C)C(/C=C/c1ccc(OC)c(OC)c1OC)=[N+]2C	10µM*	11.2µM*	?	-5.2%	-90.2%
O=C(Nc1ncc2c(n1)CC(c1ccccc1)CC2=O)c1ccco1 (configuration not stated)	-5.1%[46.1 µM]	2.7%	1.1%	-2.1%	18.7%[10 µM]
COc1ccc(-c2cc(-c3ccc(OC)cc3)c(C#N)c(SC)n2)cc1	12.6µM*	-3.6%	4.3%	3.1%	-1.6%[10 µM]
CN(C)c1ncnc2c1ncn2C1OC(CO)C(O)C1O (configuration not stated)	-8.4%[46.1 µM]	4.47µM*	5.4%	-1.4%	-103.4%
CC(C)N(C(=O)NC(=O)Nc1ccccn1)S(C)(=O)=O	16.1%	28.3%	5.8%	10.9%	2.0%[10 µM]
c1ccc(CCNc2ncnc3nc[nH]c23)cc1	9.9%[46.1 µM]	11.2µM*	1.9%	1.2%	-26.7%[0.074 µM]
CCCCNc1c2c3c(cccc3n(C)c1=O)C(=O)c1ccccc1-2	?	?	-1.3%	?	9.7%[10 µM]
CCOc1ccc(CCNC(=O)Cn2nc(-c3ccc(C)cc3)ccc2=O)cc1OCC	nt	nt	19.5%	nt	nt
COc1ccc(-n2c(=O)c3c4c(sc3n(CC(=O)N3CCCCC3C)c2=O)CCC4)c(OC)c1 (configuration not stated)	nt	nt	-4.9%	nt	nt
OCCCn1c(-c2ccccc2)nc(=S)c2c1CCCC2	?	nt	3.4%	17.5%	2.82µM*
CCOC(=O)/C=C/S(=O)(=O)c1ccc(NC(C)=O)cc1	?	3.98µM*	1.2%	-2.8%	-161.6%
COC(=O)c1ccc(S(=O)(=O)N2CCCN(Cc3cccc(Br)c3F)CC2)n1C	-8.8%	9.0%[9.22 µM]	9.8%	39.8µM*	15.8%[10 µM]
CCOc1ccccc1C(=O)Nc1c(C(=O)Nc2ccc(F)cc2)oc2ccccc12	nt	nt	-4.3%	nt	nt
Cc1cc(C)cc(NC(=O)CN2CCN(c3ccccc3)CC2)c1	nt	nt	-8.1%	10µM*	nt
CCOc1c(Br)ccc2c1sc1nc[nH]c(=O)c12	19.7%[46.1 µM]	11.2µM*	-0.7%	2.2%	10.5%[10 µM]
N#Cc1c(NC(=O)C2CC(c3ccccc3Cl)=NO2)sc2c1CCC2 (configuration not stated)	-10.1%[46.1 µM]	24.9%	6.8%	10.0%	2.6%
C=CCc1cccc(CNc2nc3ccccc3n2C(C)C)c1O	?	17.8µM*	-3.5%	3.6%	-64.8%
Cc1nc2ccccn2c1-c1csc(Nc2cccc(O)c2)n1	-16.4%	22.3%[9.22 µM]	1.3%	-3.8%	?
CCCN(Cc1cc2cccc(C)c2[nH]c1=O)C(=O)c1cccc(OC)c1	nt	nt	-2.6%	nt	-15.7%[0.074 µM]
O=C(O)[C@H]1C[C@H](C(=O)O)N1	nt	nt	nt	nt	-5.5%[1.9 µM]
CCCCc1cc2c(cn1)C(=O)C(C)(OC(C)=O)C(=O)C2 (configuration not stated)	nt	nt	nt	nt	-25.4%[10 µM]
Cc1ccc(Nc2nc(NCc3ccco3)c3ccccc3n2)cc1	-47.6%	11.2µM*	-17.8%	-0.5%	-91.7%
N/C(=N\NC(=O)c1sccc1OCc1ccc(Cl)cc1Cl)c1ccccn1	-13.4%	1.78µM*	-3.5%	3.2%	-11.2%
